Compound activity (PubChem)
Sampled rows, rich in hits. Any-hit rate of the full collection: about 3.1%.
TrxR1 substrate = rat thioredoxin reductase 1 substrate activity; O89049; purified TrxR1 substrate turnover, NADPH consumption readout; Potency, µM (series often up to 114 µM), for the others: top-dose activity change, negative = substrate turnover; 390,000 compounds, 0.01% hits; further: on the % scale 0 is the no-effect control and ±100 the full control effect; nearly all actives have a fitted effect of over 50% in size
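Rat TrxR1, dispensed at 90 nM, was prereduced with 400 uM NADPH (final) for 5 min at ~22 deg C, then incubated with compound 15 min before 400 uM selenite. A first-read NADPH fluorescence drop versus no-compound background flagged substrates.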
Mito fusion yeast = blocks mitochondrial division or promotes mitochondrial fusion | S. cerevisiae fusion-defective mutant growth rescue, CellTiterGlo 48 h | Potency, µM (doses to about 46.1 µM), inactives show at the highest dose growth rescue (activation), actives largely listed as activators | 320,000 compounds, 0.23% hits; further: % of control where 0% means no effect; nearly all actives have a fitted effect of over 45% in size
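Yeast fusion mutant, YPEG (non-fermentable carbon), compound, 48 h at 37C non-permissive; CellTiterGlo added, 10 min RT, luminescence read. Rescued growth = division inhibition.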
A549 tox = counter-screen for Nrf2 inhibitors: cytotoxicity in A549 cells; AID 504648; A549 ARE-Fluc cells, CellTiter-Fluor viability, 18-24 h; Potency, µM (doses to about 46 µM), for inactives: at the top dose activity change, negative = cytotoxicity, actives largely listed as inhibitors; 390,000 compounds, 0.16% hits; further: on the % scale 0 is the no-effect control and ±100 the full control effect
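A549 ARE-Fluc cells in 5% FBS OPTI-MEM, 5000 cells/well, rested 2 h then exposed to compounds in concentration-response for 18-24 h at 37 °C. Viability by CellTiter-Fluor fluorescence (Ex 405/Em 525) after 30 min; luciferase luminescence (BugLite, 15 min, RT) read afterwards.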
Nrf2 inh = blocks Nrf2 signaling | A549 ARE-Fluc reporter, luciferase luminescence, 18-24 h | Potency, µM (doses to about 46 µM), for the others: at the top dose activity change, negative = inhibition, usual class: inhibitors | 360,000 compounds, 2.1% hits | AID 504444; further: on the % scale 0 is the no-effect control and ±100 the full control effect; nearly all actives have a fitted effect of over 60% in size
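Two sequential reads on A549 ARE_Fluc cells exposed to compound for 18-24 h: a CellTiter-Fluor fluorescence read for viability, then a luciferase luminescence read for Nrf2/ARE activity.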
IDH1 R132H inh = inhibitors of human mutant IDH1 R132H. Potency, µM (doses to about 76.6 µM), for the others: at the top dose activity change, negative = inhibition, actives largely listed as inhibitors. IDH1-R132H enzyme, NADPH consumption, diaphorase/resazurin fluorescence. 390,000 compounds, 0.093% hits. O75874; further: on the % scale 0 is the no-effect control and ±100 the full control effect; nearly all actives have a fitted effect of over 65% in size
Target sequence (O75874 whole entry R132H, stated change not applied): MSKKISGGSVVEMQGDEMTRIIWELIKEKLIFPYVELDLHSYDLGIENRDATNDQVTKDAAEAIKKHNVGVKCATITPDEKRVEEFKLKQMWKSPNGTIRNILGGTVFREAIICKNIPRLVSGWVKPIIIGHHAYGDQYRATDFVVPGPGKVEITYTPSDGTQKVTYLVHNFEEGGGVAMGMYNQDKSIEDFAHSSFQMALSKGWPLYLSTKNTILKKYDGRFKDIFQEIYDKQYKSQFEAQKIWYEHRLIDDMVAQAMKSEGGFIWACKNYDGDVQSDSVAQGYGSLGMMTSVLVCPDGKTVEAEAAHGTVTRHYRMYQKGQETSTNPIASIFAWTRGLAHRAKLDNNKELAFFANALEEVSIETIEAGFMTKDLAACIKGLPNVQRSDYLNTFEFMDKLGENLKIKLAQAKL
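IDH1-R132H (0.5 ug/mL) preincubated 30 min with compound, then NADPH (0.016 mM) and alpha-KG (2 mM) added; 80 min at RT, pH 7.5. Remaining NADPH coupled via diaphorase/resazurin to fluorescence (540/590 nm); concentration-response curves normalized to no-enzyme control.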
TrxR1 inh = inhibitors of rat thioredoxin reductase 1; recombinant rTrxR1, NADPH fluorescence consumption, selenite substrate; AID 588453; O89049; 390,000 compounds, 1% hits; Potency, µM (highest dose often 114 µM), without a hit: at the highest dose activity change, negative = inhibition, actives largely listed as inhibitors; further: on the % scale 0 is the no-effect control and ±100 the full control effect; nearly all actives have a fitted effect of over 65% in size
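Rat TrxR1 (90 nM in the dispensed reagent) was pre-reduced with 400 uM NADPH for 5 min at room temperature, then incubated with compound for 15 min. After 400 uM selenite was added, NADPH fluorescence (Ex 340/Em 450 nm) was followed for 8 min.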
The depositor's hits bear a star; ? = inconclusive; · = not tested or not shown; [ ] = dose if it differs, or a comment. The call rests on the fitted dose curve; in most records, active means well fitted curve in the direction sought with a large enough effect; inconclusive means small, poorly fitted or top-dose-only effect, or another doubt; inactive means no such curve, though single readings can be large; an effect the other way counts as inactive or inconclusive. Potency means the concentration at half of the fitted maximal effect.

SMILES	TrxR1 substrate	Mito fusion yeast	A549 tox	Nrf2 inh	IDH1 R132H inh	TrxR1 inh
Cc1ccc(S(=O)(=O)Nc2cc3c(C(=O)OCc4ccccc4)c(C)oc3c3ccccc23)c(C)c1	4.8%	·	3.0%	-2.7%	-2.7%	18.0%
COc1ccccc1C(=O)NCCC(=O)N(Cc1ccco1)Cc1cccs1	-7.1%	2.2%	2.4%	-0.9%	3.2%	?
Cc1nc2ccccn2c1-c1csc(Nc2cccc(O)c2)n1	10.4%	0.1%	-9.9%	-2.3%	1.3%	16.0%[57.1 µM]
Cc1nn(Cc2ccccc2)c(C)c1C(=O)OCC(=O)c1cc(C)n(CC(F)(F)F)c1C	-22.3%[57.1 µM]	0.1%	-8.5%	16.4µM*	0.0%	18.9%[57.1 µM]
COc1ccc([C@H]2CC(=O)C=C(c3ccc(Cl)c(C(F)(F)F)c3)C2)cc1OC	-3.6%	4.0%	?	16.4µM*	7.7%	27.7%
COc1ccc(-c2c3c(=O)n(C)c(=O)n(C)c3c3c(-c4ccccc4)nc4ccccc4n23)cc1	6.2%	·	-3.0%	11.4%	-7.3%	20.8%
CCC(=O)N(Cc1cc(=O)[nH]c2ccccc12)c1ccccc1	2.7%	1.2%	6.3%	2.6%	1.2%	18.4%
Oc1ccc(/C=C/c2ccc3ccccc3n2)cc1	11.2%[57.1 µM]	-1.3%	-7.8%	11.0%	15.0%	6.8%[57.1 µM]
COC(=O)CN1C(=O)CSc2ccc(S(=O)(=O)Nc3cccc(C)c3C)cc21	-11.4%	·	-0.7%	-13.1%	19.4%	0.2%
CN(CC(=O)O)c1ccc(C=O)cc1	-20.2%	·	·	·	·	-10.1%
Cc1csc(N/N=C/c2ccc(O)c([N+](=O)[O-])c2)n1	-23.2%	-4.9%	-19.5%	-0.8%	4.2%	28.2µM*
Cc1ccccc1-c1n[nH]c(=S)n1/N=C/C=C/c1ccco1	-6.4%	-0.1%	-3.5%	?	3.2%	3.98µM*
CCn1nc(-c2ccccc2C)nc2c(=O)n(C)c(=O)nc1-2	14.1µM*	·	23.1µM*	2.5%	·	?
COc1ccc(CN(C(=O)CSc2nnc(-c3c[nH]c4ccccc34)o2)c2ccc(F)cc2)cc1OC	0.4%	?	?	11.6µM*	10.7%	13.4%
COc1ccc(OC)c(C2=NOC(C(=O)NCc3ccco3)C2)c1 (centres undefined)	3.6%	-1.6%	-17.1%	?	3.7%	28.2µM*
COc1ccc2[nH]c(=O)cc(C(=O)O)c2c1	53.3%[57.1 µM]	-0.9%	7.5%	7.7%	4.0%	5.1%[57.1 µM]
CC1CCCC(C)N1C(=O)Cn1cc(/C=C2/C(=O)Nc3ccccc32)c2ccccc21 (centres undefined)	-19.6%	28.6%	16.4µM*	18.4µM*	3.1%	-16.0%
Cc1ccc(SC2=C(N(C)C)C(=O)c3ccccc3C2=O)cc1	-5.8%	·	11.7%	-4.3%	22.9%	7.94µM*
CC(C)(C)n1ncc2c(=O)n(Cc3cccc(OC(F)F)c3)cnc21	-4.4%	·	·	·	·	14.6%
COc1ccc(C(NC(C)=O)c2cc(Cl)c3cccnc3c2O)cc1 (centres undefined)	0.8%	0.4%	-11.5%	?	-0.3%	12.9%
O=C(N1CCN(c2ccccn2)CC1)N1c2ccccc2Sc2ccccc21	1.0%	11.2µM*	-20.0%	?	2.4%	13.9%
COc1ccc(-c2noc(CCC(=O)NC3CCCCC3)n2)cc1	6.1%	8.5%	-11.1%	16.4µM*	13.3%	15.0%
CCOc1ccccc1NS(=O)(=O)c1ccc(N2CCCCS2(=O)=O)cc1	0.5%[57.1 µM]	·	11.0%	·	2.8%	9.6%[57.1 µM]
O=C1C2C(C(=O)N1/N=C/c1ccc(N3CCCCC3)o1)C1C=CC2C12CC2 (centres undefined)	-3.0%	5.9%	-18.4%	0.1%	-0.5%	25.1µM*
Nc1nc(CN2CCCCCC2)nc(Nc2ccccc2)n1	5.7%[57.1 µM]	2.9%	10.7%	8.0%	-5.8%	15.8µM*
